# Test results taken from PMC7862700, “An all-to-all approach to the identification of sequence-specific readers for epigenetic DNA modifications on cytosine”.
# Legend:
# Assay in all cases: DAPPL (digital affinity profiling via proximity ligation, sequencing); 10 mM Tris-HCl pH 7.5, 50 mM NaCl, 1 mM DTT, 4% glycerol, room temperature, 30 min; GST-TFs on glutathione beads, 16-mer random dsDNA library, 0.1% formaldehyde crosslink after washing; high values mean tight binding
# FEV = target: T1, FEV (Homo sapiens, UniProt Q99581 1-238); conditions: protein: recombinant; tags: N-terminal GST; dsDNA, one strand shown
# T1 sequence: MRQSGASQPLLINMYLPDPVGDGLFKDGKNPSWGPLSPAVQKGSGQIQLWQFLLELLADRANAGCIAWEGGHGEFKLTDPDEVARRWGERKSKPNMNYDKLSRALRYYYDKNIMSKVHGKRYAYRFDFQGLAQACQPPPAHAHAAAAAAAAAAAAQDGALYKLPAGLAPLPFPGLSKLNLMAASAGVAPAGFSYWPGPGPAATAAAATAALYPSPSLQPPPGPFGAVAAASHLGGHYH
# How it was run: (§1)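 Human transcription factors carrying a GST fusion were produced in yeast, bound to glutathione beads, tagged with DNA barcodes and pooled together with a tag-only sample. Each pool was held with 200 nmole of a random double-stranded 16-mer DNA library in Tris/NaCl/DTT/glycerol buffer for 30 min at room temperature, then washed, crosslinked in 0.1% formaldehyde, proximity-ligated with BsaI/T4 ligase (1 h, 37 °C), PCR-amplified and sequenced on an Illumina NextSeq500. Binding signal is the read frequency of each hexamer for a given factor divided by its frequency in the tag-only sample.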
# ETV5 = ETV5 (Homo sapiens, UniProt P41161 1-510); conditions: protein: recombinant; tags: N-terminal GST; dsDNA, one strand shown
# Chain of ETV5 (P41161 whole entry): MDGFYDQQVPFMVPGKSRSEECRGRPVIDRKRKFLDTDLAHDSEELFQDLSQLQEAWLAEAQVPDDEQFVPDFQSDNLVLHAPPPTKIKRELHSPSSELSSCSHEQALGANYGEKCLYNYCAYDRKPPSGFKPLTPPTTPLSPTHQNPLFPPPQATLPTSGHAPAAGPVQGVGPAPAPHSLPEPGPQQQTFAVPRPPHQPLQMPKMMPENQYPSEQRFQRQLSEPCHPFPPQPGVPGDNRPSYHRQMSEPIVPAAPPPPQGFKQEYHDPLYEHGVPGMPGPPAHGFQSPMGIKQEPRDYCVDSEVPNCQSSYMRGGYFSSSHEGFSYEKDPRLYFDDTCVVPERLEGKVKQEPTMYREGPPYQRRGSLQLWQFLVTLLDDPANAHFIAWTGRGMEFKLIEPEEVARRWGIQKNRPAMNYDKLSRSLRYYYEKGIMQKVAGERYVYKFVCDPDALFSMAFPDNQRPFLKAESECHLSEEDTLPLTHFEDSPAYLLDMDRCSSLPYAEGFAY
# How it was run: as §1
# HSF1 = HSF1 (Homo sapiens, UniProt Q00613 1-529); conditions: protein: recombinant; tags: N-terminal GST; chain copies: 3; dsDNA, one strand shown
# Chain of HSF1 (Q00613 whole entry): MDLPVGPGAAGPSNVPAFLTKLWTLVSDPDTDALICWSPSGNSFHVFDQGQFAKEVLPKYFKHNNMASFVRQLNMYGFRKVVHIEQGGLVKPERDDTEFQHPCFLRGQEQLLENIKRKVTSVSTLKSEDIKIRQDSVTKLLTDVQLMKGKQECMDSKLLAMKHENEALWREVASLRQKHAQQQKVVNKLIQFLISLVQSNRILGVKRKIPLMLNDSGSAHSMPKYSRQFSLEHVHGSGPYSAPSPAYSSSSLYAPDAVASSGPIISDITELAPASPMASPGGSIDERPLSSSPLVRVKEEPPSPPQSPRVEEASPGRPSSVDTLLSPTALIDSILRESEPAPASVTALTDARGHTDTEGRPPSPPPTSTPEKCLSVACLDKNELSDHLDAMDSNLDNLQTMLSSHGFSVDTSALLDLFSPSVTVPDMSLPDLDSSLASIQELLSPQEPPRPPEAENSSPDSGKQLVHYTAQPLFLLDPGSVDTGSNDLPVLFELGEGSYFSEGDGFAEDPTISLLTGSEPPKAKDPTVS
# How it was run: as §1
# SPIC = target: T2, SPIC (Homo sapiens, UniProt Q8N5J4 1-248); conditions: protein: recombinant; tags: N-terminal GST; dsDNA, one strand shown
# T2 sequence: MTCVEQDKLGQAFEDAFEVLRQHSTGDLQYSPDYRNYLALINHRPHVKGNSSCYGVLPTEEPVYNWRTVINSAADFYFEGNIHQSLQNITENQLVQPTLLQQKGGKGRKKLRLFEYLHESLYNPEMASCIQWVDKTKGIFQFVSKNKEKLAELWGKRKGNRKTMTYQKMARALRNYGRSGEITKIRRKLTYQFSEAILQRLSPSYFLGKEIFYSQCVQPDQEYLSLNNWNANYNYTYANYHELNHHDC
# How it was run: as §1
# ELF4 = ELF4 (Homo sapiens, UniProt Q99607 1-663); conditions: protein: recombinant; tags: N-terminal GST; dsDNA, one strand shown
# Chain of ELF4 (Q99607 whole entry): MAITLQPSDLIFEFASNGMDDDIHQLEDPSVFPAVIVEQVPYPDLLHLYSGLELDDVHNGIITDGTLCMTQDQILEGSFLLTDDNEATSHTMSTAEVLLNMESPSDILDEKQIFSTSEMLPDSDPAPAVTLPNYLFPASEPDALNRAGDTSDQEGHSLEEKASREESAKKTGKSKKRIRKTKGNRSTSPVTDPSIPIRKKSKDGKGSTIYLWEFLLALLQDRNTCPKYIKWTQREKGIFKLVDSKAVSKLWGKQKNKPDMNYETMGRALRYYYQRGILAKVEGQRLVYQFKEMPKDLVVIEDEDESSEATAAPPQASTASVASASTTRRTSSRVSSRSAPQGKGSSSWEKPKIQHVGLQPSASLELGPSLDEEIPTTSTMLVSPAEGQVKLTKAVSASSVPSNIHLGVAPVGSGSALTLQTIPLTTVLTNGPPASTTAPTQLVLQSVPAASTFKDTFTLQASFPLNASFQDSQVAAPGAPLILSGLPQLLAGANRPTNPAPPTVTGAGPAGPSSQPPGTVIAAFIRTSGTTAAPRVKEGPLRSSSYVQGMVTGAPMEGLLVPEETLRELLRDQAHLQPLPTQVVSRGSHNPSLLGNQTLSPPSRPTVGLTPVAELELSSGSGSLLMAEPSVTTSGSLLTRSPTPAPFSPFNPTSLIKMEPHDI
# How it was run: as §1
# ELK4 = target: T3, ELK4 (Homo sapiens, UniProt P28324-2 1-405); conditions: protein: recombinant; tags: N-terminal GST; dsDNA, one strand shown
# T3 sequence: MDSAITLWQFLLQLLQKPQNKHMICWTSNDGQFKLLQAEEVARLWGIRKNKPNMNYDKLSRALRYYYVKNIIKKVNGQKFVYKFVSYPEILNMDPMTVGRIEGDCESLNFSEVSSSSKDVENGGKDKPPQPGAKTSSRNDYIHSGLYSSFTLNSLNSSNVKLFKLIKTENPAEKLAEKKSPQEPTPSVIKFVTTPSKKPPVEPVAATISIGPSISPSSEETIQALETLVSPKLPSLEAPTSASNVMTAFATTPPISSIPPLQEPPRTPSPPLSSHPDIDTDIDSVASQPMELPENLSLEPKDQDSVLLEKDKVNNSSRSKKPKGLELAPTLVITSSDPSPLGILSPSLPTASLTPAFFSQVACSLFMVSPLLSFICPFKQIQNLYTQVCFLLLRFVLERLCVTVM
# How it was run: as §1
# ETV2 = target: T4, ETV2 (Homo sapiens, UniProt O00321 1-342); conditions: protein: recombinant; tags: N-terminal GST; dsDNA, one strand shown
# T4 sequence: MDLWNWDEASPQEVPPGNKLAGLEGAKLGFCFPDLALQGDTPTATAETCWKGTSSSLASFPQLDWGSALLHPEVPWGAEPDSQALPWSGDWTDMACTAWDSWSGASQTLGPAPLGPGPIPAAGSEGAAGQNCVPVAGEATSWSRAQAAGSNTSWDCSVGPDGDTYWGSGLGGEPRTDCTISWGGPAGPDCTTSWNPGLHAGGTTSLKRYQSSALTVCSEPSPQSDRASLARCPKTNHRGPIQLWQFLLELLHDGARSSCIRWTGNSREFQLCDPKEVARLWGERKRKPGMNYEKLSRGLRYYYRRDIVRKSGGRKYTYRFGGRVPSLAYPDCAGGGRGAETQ
# How it was run: as §1
# ELF3 = target: T5, ELF3 (Homo sapiens, UniProt P78545 1-371); conditions: protein: recombinant; tags: N-terminal GST; dsDNA, one strand shown
# T5 sequence: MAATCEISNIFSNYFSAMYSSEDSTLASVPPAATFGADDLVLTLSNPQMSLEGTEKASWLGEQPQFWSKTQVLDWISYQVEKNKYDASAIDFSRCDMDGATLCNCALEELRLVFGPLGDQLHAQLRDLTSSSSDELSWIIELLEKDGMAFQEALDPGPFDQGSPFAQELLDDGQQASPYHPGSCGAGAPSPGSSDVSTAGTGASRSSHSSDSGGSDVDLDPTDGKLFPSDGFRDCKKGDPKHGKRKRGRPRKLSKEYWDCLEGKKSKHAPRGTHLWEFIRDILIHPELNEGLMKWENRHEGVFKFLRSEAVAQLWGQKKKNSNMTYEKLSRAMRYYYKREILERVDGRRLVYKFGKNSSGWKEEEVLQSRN
# How it was run: as §1
# CRX = CRX (Homo sapiens, UniProt O43186 1-299); conditions: protein: recombinant; tags: N-terminal GST; dsDNA, one strand shown
# Chain of CRX (O43186 whole entry): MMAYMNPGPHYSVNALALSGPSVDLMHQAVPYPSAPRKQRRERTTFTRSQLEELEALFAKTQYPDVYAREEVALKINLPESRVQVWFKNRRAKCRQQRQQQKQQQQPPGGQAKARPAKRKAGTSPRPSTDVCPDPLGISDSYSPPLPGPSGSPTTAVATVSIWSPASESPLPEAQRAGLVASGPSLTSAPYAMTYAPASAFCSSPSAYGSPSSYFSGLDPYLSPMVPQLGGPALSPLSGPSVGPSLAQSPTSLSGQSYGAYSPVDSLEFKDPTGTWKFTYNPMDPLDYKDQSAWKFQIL
# How it was run: as §1
# ETV1 = ETV1 (Homo sapiens, UniProt P50549 1-477); conditions: protein: recombinant; tags: N-terminal GST; dsDNA, one strand shown
# Chain of ETV1 (P50549 whole entry): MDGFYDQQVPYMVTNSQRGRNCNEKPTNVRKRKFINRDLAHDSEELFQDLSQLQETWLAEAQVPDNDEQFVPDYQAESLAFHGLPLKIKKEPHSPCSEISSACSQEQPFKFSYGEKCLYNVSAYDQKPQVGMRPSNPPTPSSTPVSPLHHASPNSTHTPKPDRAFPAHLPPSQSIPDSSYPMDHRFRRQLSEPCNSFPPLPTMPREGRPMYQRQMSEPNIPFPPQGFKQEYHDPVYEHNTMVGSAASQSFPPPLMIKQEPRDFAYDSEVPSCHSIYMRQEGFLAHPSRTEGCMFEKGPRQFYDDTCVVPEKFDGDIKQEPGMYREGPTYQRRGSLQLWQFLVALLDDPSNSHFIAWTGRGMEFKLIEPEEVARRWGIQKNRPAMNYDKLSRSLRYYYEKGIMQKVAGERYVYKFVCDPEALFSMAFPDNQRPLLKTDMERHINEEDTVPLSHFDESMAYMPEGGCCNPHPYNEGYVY
# How it was run: as §1
# ERF = target: T6, ERF (Homo sapiens, UniProt P50548 1-548); conditions: protein: recombinant; tags: N-terminal GST; dsDNA, one strand shown
# T6 sequence: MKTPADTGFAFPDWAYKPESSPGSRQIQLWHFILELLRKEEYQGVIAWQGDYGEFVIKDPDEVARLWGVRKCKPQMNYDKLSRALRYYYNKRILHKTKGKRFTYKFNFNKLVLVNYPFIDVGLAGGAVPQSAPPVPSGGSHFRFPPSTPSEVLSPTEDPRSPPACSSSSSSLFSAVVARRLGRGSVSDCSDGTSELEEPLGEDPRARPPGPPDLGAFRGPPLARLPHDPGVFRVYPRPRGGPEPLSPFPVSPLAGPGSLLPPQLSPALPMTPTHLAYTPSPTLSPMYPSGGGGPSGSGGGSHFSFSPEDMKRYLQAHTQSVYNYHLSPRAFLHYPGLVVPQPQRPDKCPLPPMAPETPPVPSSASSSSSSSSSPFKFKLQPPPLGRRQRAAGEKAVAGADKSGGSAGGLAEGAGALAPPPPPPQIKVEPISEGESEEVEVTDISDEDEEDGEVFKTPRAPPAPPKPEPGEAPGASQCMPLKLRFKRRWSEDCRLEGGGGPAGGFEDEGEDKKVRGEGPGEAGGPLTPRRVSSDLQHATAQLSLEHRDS
# How it was run: as §1
# ETV3L = target: T7, ETV3L (Homo sapiens, UniProt Q6ZN32 1-361); conditions: protein: recombinant; tags: N-terminal GST; dsDNA, one strand shown
# T7 sequence: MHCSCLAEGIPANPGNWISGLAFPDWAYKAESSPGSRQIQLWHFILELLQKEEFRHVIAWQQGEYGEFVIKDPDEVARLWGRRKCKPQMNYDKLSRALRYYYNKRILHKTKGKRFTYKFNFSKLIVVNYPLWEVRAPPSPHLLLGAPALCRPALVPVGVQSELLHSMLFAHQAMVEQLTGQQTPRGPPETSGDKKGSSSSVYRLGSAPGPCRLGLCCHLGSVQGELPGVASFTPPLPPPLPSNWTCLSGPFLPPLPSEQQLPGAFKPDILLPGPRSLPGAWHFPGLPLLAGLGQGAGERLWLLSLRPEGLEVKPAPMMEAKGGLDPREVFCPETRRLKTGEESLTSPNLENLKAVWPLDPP
# How it was run: as §1
# ETS2 = target: T8, ETS2 (Homo sapiens, UniProt P15036 1-469); conditions: protein: recombinant; tags: N-terminal GST; dsDNA, one strand shown
# T8 sequence: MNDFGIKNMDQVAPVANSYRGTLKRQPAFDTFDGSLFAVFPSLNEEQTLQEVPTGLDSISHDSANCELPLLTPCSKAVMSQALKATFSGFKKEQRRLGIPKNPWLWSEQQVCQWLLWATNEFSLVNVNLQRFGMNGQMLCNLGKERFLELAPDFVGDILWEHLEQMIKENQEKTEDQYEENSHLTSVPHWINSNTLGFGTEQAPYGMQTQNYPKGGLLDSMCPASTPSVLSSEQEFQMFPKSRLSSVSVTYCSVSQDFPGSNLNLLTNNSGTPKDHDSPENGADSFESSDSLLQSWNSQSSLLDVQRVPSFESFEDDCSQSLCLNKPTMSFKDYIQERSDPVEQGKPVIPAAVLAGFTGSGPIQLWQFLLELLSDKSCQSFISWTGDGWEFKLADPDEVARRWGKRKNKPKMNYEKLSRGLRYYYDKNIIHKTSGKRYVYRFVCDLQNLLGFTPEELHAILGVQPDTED
# How it was run: as §1
# SPDEF = target: T9, SPDEF (Homo sapiens, UniProt O95238 1-335); conditions: protein: recombinant; tags: N-terminal GST; dsDNA, one strand shown
# T9 sequence: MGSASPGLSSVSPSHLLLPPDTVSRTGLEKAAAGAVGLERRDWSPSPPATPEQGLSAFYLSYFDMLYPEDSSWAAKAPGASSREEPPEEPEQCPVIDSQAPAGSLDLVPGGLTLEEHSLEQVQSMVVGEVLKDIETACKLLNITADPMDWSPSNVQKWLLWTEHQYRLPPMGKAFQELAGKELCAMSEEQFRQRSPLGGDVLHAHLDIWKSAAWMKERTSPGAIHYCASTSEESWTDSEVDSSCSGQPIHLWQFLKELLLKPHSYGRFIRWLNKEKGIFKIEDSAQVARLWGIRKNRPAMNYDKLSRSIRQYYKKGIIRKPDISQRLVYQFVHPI
# How it was run: as §1
# ETV7 = target: T10, ETV7 (Homo sapiens, UniProt Q9Y603 1-341); conditions: protein: recombinant; tags: N-terminal GST; dsDNA, one strand shown
# T10 sequence: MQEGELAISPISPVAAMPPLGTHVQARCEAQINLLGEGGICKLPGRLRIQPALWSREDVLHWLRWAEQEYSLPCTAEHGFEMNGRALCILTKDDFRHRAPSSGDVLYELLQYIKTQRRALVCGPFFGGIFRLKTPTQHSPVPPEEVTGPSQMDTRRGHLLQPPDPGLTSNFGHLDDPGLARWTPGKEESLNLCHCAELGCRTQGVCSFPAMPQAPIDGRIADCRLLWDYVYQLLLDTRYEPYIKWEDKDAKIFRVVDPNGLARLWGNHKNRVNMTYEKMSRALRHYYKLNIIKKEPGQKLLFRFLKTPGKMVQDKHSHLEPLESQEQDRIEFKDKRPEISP
# How it was run: as §1
# ELF5 = target: T11, ELF5 (Homo sapiens, UniProt Q9UKW6-2 1-255); conditions: protein: recombinant; tags: N-terminal GST; dsDNA, one strand shown
# T11 sequence: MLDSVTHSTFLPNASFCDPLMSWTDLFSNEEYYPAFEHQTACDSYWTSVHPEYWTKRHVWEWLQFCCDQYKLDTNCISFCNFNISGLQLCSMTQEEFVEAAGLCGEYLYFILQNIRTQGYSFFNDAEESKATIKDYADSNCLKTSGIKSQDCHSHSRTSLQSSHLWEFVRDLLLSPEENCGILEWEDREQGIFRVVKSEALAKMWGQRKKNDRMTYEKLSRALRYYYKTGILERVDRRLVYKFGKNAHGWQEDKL
# How it was run: as §1
# ETV3 = target: T12, ETV3 (Homo sapiens, UniProt P41162-2 1-143); conditions: protein: recombinant; tags: N-terminal GST; dsDNA, one strand shown
# T12 sequence: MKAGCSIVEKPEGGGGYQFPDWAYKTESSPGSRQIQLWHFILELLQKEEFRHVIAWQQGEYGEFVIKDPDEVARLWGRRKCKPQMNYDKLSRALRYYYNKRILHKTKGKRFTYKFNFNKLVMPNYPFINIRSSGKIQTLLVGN
# How it was run: as §1
# ETV6 = ETV6 (Homo sapiens, UniProt P41212 1-452); conditions: protein: recombinant; tags: N-terminal GST; dsDNA, one strand shown
# Chain of ETV6 (P41212 whole entry): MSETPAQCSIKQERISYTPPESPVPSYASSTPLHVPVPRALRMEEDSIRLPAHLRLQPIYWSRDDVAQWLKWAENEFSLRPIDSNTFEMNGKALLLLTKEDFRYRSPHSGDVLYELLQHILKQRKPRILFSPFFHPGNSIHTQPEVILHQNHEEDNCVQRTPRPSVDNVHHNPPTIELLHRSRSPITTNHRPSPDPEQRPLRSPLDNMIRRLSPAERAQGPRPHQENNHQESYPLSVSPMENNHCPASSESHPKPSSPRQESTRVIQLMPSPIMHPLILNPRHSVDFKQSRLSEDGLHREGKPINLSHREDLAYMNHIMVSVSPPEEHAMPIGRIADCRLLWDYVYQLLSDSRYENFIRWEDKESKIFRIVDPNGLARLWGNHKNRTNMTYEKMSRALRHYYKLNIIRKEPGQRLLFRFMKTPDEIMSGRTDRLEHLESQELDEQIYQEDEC
# How it was run: as §1
sequence,measurement,setting,value
ATTGCG,binding signal,FEV,"1.17 fold enrichment (6-mer frequency, TF over GST control)"
same,binding signal,ETV5,"1.24 fold enrichment (6-mer frequency, TF over GST control)"
same,binding signal,HSF1,"1.07 fold enrichment (6-mer frequency, TF over GST control)"
same,binding signal,SPIC,"1.29 fold enrichment (6-mer frequency, TF over GST control)"
same,binding signal,ELF4,"1.25 fold enrichment (6-mer frequency, TF over GST control)"
same,binding signal,ELK4,"1.14 fold enrichment (6-mer frequency, TF over GST control)"
same,binding signal,ETV2,"1.59 fold enrichment (6-mer frequency, TF over GST control)"
same,binding signal,ELF3,"1.29 fold enrichment (6-mer frequency, TF over GST control)"
same,binding signal,CRX,"1.12 fold enrichment (6-mer frequency, TF over GST control)"
same,binding signal,ETV1,"1.29 fold enrichment (6-mer frequency, TF over GST control)"
same,binding signal,ERF,"1.35 fold enrichment (6-mer frequency, TF over GST control)"
same,binding signal,ETV3L,"1.29 fold enrichment (6-mer frequency, TF over GST control)"
same,binding signal,ETS2,"1.27 fold enrichment (6-mer frequency, TF over GST control)"
same,binding signal,SPDEF,"1.09 fold enrichment (6-mer frequency, TF over GST control)"
same,binding signal,ETV7,"1.17 fold enrichment (6-mer frequency, TF over GST control)"
same,binding signal,ELF5,"1.21 fold enrichment (6-mer frequency, TF over GST control)"
same,binding signal,ETV3,"1.16 fold enrichment (6-mer frequency, TF over GST control)"
same,binding signal,ETV6,"1.27 fold enrichment (6-mer frequency, TF over GST control)"
